Results as given in article PMC6689086.

Legend:
[1] = molecular target: ATP-dependent molecular chaperone HSC82 (UniProt P15108); assay: mass-spectrometry hit list; affinity purification or IP with mass spectrometry
Heat shock protein SSA1 = Heat shock protein SSA1 (UniProt P10591); assay: as above
Heat shock protein SSA1, sequence (P10591 whole entry): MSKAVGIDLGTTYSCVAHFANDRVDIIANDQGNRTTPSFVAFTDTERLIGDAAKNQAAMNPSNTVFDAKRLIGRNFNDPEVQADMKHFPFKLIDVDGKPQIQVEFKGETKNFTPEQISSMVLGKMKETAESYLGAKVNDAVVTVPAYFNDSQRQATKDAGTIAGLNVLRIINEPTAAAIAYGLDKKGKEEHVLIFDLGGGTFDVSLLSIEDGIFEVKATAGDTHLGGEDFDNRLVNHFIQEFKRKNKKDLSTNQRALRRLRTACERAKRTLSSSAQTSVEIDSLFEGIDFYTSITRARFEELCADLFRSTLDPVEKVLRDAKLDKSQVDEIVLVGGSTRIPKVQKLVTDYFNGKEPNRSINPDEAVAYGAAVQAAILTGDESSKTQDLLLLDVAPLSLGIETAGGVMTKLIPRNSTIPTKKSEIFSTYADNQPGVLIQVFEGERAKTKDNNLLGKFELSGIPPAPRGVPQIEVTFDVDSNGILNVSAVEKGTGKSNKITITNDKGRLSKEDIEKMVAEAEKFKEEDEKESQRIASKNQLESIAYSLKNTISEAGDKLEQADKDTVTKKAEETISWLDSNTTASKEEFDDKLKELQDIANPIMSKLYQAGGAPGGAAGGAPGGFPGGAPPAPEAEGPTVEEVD

Heat shock protein SSA1, P10591, sequence (P10591 whole entry): as above
ATP-dependent molecular chaperone HSC82, sequence (P15108 whole entry): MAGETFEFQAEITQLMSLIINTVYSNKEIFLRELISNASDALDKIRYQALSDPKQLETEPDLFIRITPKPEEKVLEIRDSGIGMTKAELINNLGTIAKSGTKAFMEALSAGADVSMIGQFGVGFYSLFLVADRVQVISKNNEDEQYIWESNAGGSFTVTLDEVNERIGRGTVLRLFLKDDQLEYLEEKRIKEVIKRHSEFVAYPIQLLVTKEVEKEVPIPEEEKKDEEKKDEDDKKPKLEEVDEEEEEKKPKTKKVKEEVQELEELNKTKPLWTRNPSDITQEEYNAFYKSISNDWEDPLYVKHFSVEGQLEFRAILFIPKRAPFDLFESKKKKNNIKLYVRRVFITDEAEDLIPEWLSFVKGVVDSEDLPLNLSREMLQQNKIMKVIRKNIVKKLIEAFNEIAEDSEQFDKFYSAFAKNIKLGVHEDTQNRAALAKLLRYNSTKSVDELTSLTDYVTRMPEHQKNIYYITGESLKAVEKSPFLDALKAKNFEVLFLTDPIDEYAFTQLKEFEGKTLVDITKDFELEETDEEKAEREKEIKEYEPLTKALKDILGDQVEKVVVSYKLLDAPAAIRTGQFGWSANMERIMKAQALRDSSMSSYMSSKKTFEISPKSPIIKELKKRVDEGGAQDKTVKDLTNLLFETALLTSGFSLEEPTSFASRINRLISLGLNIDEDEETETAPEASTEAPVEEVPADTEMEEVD

Row | Substance | listed as a hit [1] | listed as a hit (Heat shock protein SSA1)
1 | Heat shock protein SSA1, P10591 | yes | –
2 | ATP-dependent molecular chaperone HSP82, P02829 | – | yes
